High-throughput results: PubChem, several laboratories
Only some compounds are listed: those with a hit (about 4.8% of all), similar ones and a draw of the others.
tim23-1 inh: growth inhibitors of tim23-1 mutant yeast, primary screen, luminescence, uHTS. AID 463212, 2010. S. cerevisiae tim23-1 growth, BacTiter-Glo luminescence, 24 h. inhibition, % at 20 µM. 330,000 compounds, 1.3% hits;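 active means growth inhibition of the mutant yeast at or above 50%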;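 further: temperature-sensitive mutant grown at 25 °C; plate controls were DMSO-treated mutant yeast for no effect and medium wells lacking yeast for full effect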
SKKanGAS inh: S. pyogenes SKKanGAS growth inhibitors in kanamycin, primary screen, streptokinase expression inhibitor project, SKKanGAS strain, BacTiter-Glo luminescence. 6 h. inhibition, % at 7.5 µM. 300,000 compounds, 1.3% hits. AID 1662, 2009;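 active means mean replicate score, as percent of positive control median, at least 50; inconclusive means mean below 50 but one replicate at or above 50; inactive means mean and every replicate below 50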;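 further: strain carries kanamycin resistance gene driven by streptokinase promoter and grows in 40 µg/ml kanamycin; loss of luminescence reflects streptokinase promoter inhibition or plain growth inhibition; 0% = median of DMSO wells and 100% = positive control at its reference dose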
NALP1 inh: NALP1 inflammasome inhibitors in reconstituted yeast, colorimetric, S. cerevisiae, triplicate retest. inhibition, % at 10 µM. AID 2071, 2009. S. cerevisiae NALP1/ASC/caspase-1 growth, X-gal OD620, 72 h. 280,000 compounds, 0.61% hits; in the data active means inhibition mostly above about 24%, no sharp cut-off; inactive means mostly below about 32%
TIM10 inh: growth inhibitors of isogenic TIM10 control yeast, primary screen, counter-screen for tim10-1 yeast inhibitor project, luminescence, uHTS; S. cerevisiae TIM10 strain growth, BacTiter-Glo luminescence, 24 h; inhibition, % at 10 µM; 330,000 compounds, 1.4% hits;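 active means inhibition of 40% or more at the single tested concentration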;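 further: wild-type TIM10 isogenic control strain grown at permissive 25 °C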
PfHsp90 yeast 2: growth inhibition of PfHsp90-expressing yeast, primary screen, antimalarial PfHsp90 inhibitor project, S. cerevisiae, BacTiter-Glo luminescence, single point, set 2; inhibition, % at 9.4 µM; 310,000 compounds, 0.32% hits; AID 504621, 2011; BacTiter-Glo ATP, 48 h; yeast lacking PDR1 and PDR3 efflux regulators;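 active means every replicate shows inhibition above about 80%, whatever the replicate mean, limit read from the data; inconclusive means mean inhibition reaches the set limit but some replicate falls short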;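 further: 0% = DMSO neutral controls and 100% = 20 µM radicicol positive controls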
tim10-1 inh: growth inhibitors of tim10-1 mutant yeast, primary screen, luminescence, uHTS; S. cerevisiae tim10-1 ts strain growth, BacTiter-Glo, 24 h; inhibition, % at 20 µM; 330,000 compounds, 2.2% hits;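 active means inhibition of at least 40%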;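 further: mutant grown at 25 °C; 0% = DMSO wells with yeast and 100% = wells holding no yeast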
tim10-1 confirm: growth inhibitors of tim10-1 mutant yeast, confirmation, single concentration, luminescence, S. cerevisiae; shares compounds with tim10-1 inh; S. cerevisiae tim10-1 ts strain growth, BacTiter-Glo, 24 h; inhibition, % at 20 µM; 7,400 compounds, 56% hits; AID 463213, 2010;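 active means inhibition of yeast growth at or above a set limit in either of two repeat tests at 20 µM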;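 further: tim10-1 mutant grown at permissive 25 °C to find synthetic lethal compounds; 0% = DMSO yeast wells and 100% = medium wells without yeast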
TIM10 conf: growth inhibitors of wild-type TIM10 yeast, confirmation, counter-screen for tim10-1 synthetic lethality project, single concentration, luminescence, S. cerevisiae; S. cerevisiae tim10 strain growth, BacTiter-Glo luminescence, 24 h; inhibition, % at 10 µM; shares compounds with TIM10 inh; AID 463215, 2010; 4,600 compounds, 63% hits;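 active means inhibition of yeast growth at or above a set limit in either of two replicates at 10 µM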;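 further: this counterscreen used the strain with wild-type TIM10; 0% = yeast with DMSO and 100% = medium wells lacking yeast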
Active calls of the source: *; ? = inconclusive; / = no result given.

SMILES	tim23-1 inh	SKKanGAS inh	NALP1 inh	TIM10 inh	PfHsp90 yeast 2	tim10-1 inh	tim10-1 confirm	TIM10 conf
CN1CCc2c(sc3ncn4nc(-c5ccccc5O)nc4c23)C1	/	/	15.0	/	/	/	/	/
Cc1nn(-c2ccccc2)c(C)c1/C=N/n1c(-c2ccc(C(C)(C)C)cc2)n[nH]c1=S	45.7	87.3*	-21.5	44.1*	-15.3	47.0*	32.9*	43.5*
O=C(NCc1nc2ccccc2[nH]1)C1=C[C@@H](c2ccc(C(F)(F)F)cc2)C[C@@H](OCCCCO)O1	-6.4	8.9	/	-1.4	-6.9	2.4	/	/
O=c1oc(-c2ccccc2)cc(Cl)c1Cl	22.1	4.3	3.8	75.9*	116.9*	81.0*	86.3*	78.2*
O=C(c1ccc([N+](=O)[O-])s1)N1CCCc2ccccc21	-17.0	0.8	18.1	40.2*	7.3	54.0*	48.6*	50.6*
CNc1nc(N)c([N+](=O)[O-])c(NC2CCCCC2)n1	14.4	4.5	8.0	-6.9	-56.8	19.3	/	/
Cc1ccc(-n2c(SCc3cc(=O)n4ccsc4n3)nnc2-c2cccnc2)c(C)c1	-6.8	6.0	13.5	5.3	-6.4	4.6	/	/
CC(OC(=O)CN1C(=O)c2ccccc2C1=O)C(=O)NC1(C#N)CCCCC1 (stereo not given)	25.6	/	/	14.4	-5.7	25.1	/	/
CCCCC(=O)N1CC(=O)Nc2ccc(F)cc2C1c1ccc(F)cc1 (stereo not given)	10.1	-3.2	12.5	2.9	19.5	33.7	/	/
c1ccc(-c2nnc(-c3ccccn3)c(-c3ccccn3)n2)nc1	2.1	-4.3	/	9.9	/	16.3	/	/
CCC(=NCc1ccco1)c1c(C(F)(F)F)[nH]n(-c2nc3ccccc3s2)c1=O	18.5	12.2	42.5	44.2*	16.9	64.6*	62.5*	41.0*
O=C(/C=C/c1ccc2ccccc2n1)c1cc(Cl)ccc1O	45.3	3.2	10.6	53.5*	-8.6	54.2*	37.5*	36.0*
COc1ccc(C(=O)Nc2ccccc2C(=O)NCc2ccco2)cc1OC	37.0	9.7	-9.5	30.1	-3.3	28.6	/	/
CCOC(=O)c1ccc(NC(=O)CC2Sc3ncnn3C2=O)cc1 (stereo not given)	24.5	-1.5	93.3*	75.2*	/	61.4*	58.3*	58.3*
Cc1cc2ncn(-c3ncnc4sc5c(c34)CCCC5)c2cc1C	39.8	32.5	4.3	18.8	/	36.7	/	/
Cc1oc2c(c(=O)c1C)C(=O)CC(c1ccccc1)C2 (stereo not given)	20.2	-0.8	-0.8	9.7	/	8.2	/	/
Cc1cc(OCC(=O)NCc2cccnc2)c2c(C)c(Cc3ccccc3)c(=O)oc2c1	8.4	25.5	13.2	3.2	11.1	31.4	/	/
Cc1ccc(O)c(-c2cc(-c3ccccc3C)[nH]n2)c1	-9.0	41.7	5.7	66.2*	-47.8	51.9*	18.5	-0.9
COc1ccc(C(=O)/C(=C\c2ccco2)N2C=CC=CC2=C(C#N)C#N)cc1	31.0	-0.1	7.8	59.5*	13.0	52.5*	40.8*	52.8*
O=[N+]([O-])c1nn(-c2ccc3c(c2)OCCO3)n(O)c1=NC1CCCC1	40.2	10.9	14.7	58.2*	/	55.2*	47.1*	41.4*
COc1ccccc1N=c1oc2cc(O)ccc2cc1C(N)=O	44.9	69.5*	5.5	40.4*	97.4*	47.4*	47.5*	33.5*
Cc1ccc2cc(/C=C(\C#N)C(N)=O)c(N3CCCCC3)nc2c1	32.2	-3.8	24.8	46.1*	-2.5	41.6*	17.7	33.7*
O=C(Nc1cc2nn(-c3ccccc3)nc2cc1Cl)c1ccco1	-9.0	-4.5	12.4	-2.4	-4.5	-1.8	/	/
CN(C)S(=O)(=O)n1cnc2ccccc21	3.3	4.9	5.6	-1.0	-14.6	6.8	/	/
COc1ccccc1C(=O)Nc1ccc(S(=O)(=O)N2CCCCC2c2cccnc2)cc1 (stereo not given)	37.8	-0.8	2.0	63.1*	-40.5	63.5*	70.5*	78.3*
SMILES	tim23-1 inh	SKKanGAS inh	NALP1 inh	TIM10 inh	PfHsp90 yeast 2	tim10-1 inh	tim10-1 confirm	TIM10 conf
Cn1c(=O)c2c(nc(N3CCN(c4ccccn4)CC3)n2Cc2ccccc2Cl)n(C)c1=O	23.7	-6.5	7.9	50.8*	-25.1	43.2*	27.6	35.4*
Cc1cc2ncn(-c3ncnc4sc5c(c34)CCC(C)C5)c2cc1C (stereo not given)	47.0	3.3	5.9	52.2*	-50.1	49.9*	44.8*	45.3*
Cc1cccc2nc(-c3cccnc3)c(Nc3ccccc3)n12	10.0	4.2	-13.1	-2.7	-8.3	3.5	/	/
COc1ccc(CN2CCN(c3cccc(C)c3C)CC2)cc1OC	8.2	-0.1	33.8	-0.8	-2.4	10.7	/	/
Cc1ccc(O)c(NC(=O)CSc2ccc(Cl)cc2)c1	-0.3	21.7	13.0	4.8	1.8	0.4	/	/
N#C/C(=C\C=C\c1ccccc1[N+](=O)[O-])C(=O)NC1CCCCC1	29.9	-1.2	9.3	43.0*	/	55.2*	47.2*	53.0*
COc1cc(C(=O)/C=C/c2cccnc2)c([N+](=O)[O-])cc1OC	37.6	8.8	/	41.2*	-12.8	42.0*	39.0*	32.8*
CC(C)(C)c1ccc(-c2cc(N)n[nH]2)cc1	1.2	2.6	26.0	13.0	-0.8	12.5	/	/
Cc1cc(C)c(C(=O)/C=C/c2cccc3ccccc23)c(=O)[nH]1	37.0	-2.2	23.8	40.7*	-1.1	43.3*	38.3*	-18.6
COc1ccc2c(c1)[nH]c1c(N3CCN(Cc4ccc5c(c4)OCO5)CC3)ncnc12	44.0	11.0	13.3	46.8*	7.0	47.2*	41.6*	26.9
CCN1/C(=C/c2ccc3cc(C)ccc3[n+]2CC)Sc2ccccc21	35.0	/	123.3*	65.6*	92.0*	65.3*	44.5*	75.2*
COc1ccc(OC)c(N(CC(=O)N2CCCC2)S(=O)(=O)c2ccc(OC)c(OC)c2)c1	6.7	-7.6	-7.5	9.7	-14.8	3.5	/	/
CC(C)CC(CO)NS(=O)(=O)c1cccc(Cl)c1F (stereo not given)	/	/	/	/	3.4	/	/	/
O=C(c1ccc(-c2ccc([N+](=O)[O-])cc2)o1)N1CCCC(C(F)(F)F)C1 (stereo not given)	43.9	-4.6	/	42.6*	/	64.0*	55.5*	47.6*
